# High-throughput results: PubChem, several laboratories
# Most compounds without a hit are left out; they make up all but 2.2% or so of the library.
# Platelet DG rel: platelet dense granule release activity. actives 0.22% (n = 300,000). human platelet-rich plasma, SFLLRN dense granule ATP release, luminescence. AID 1663. inhibition, %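 (compounds screened at 7.5 µM in platelet-rich plasma)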;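 active means mean replicate score, as percent of positive control, at or above 50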
# HIF activator: HIF pathway transcriptional activation; U2OS HRE-luciferase reporter, luminescence; normalized: DMSO 0%, desferrioxamine 100%; activation, % at 7.5 µM (by protocol); actives 0.32% (n = 300,000); AID 1910;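 active means mean activation of at least 10% of the iron chelator positive control signal, with at least half of replicates also reaching 10%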
# CHT block: inhibits the human high affinity choline transporter; AID 488975; B-score at 10 µM; Q9GZV3; CHT-expressing cells, membrane potential dye, choline response; active compounds read low; actives 0.86% (n = 310,000);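 active means B-score over 3 SD under the library average, and starting fluorescence ratio not unusually high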;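 further: choline stimulus applied at its EC90 after an EC20 pre-addition; B-score computed on integrated fluorescence ratio after choline addition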
# AI-2 QS mod: modulates the Vibrio harveyi AI-2 quorum sensing system; Vibrio harveyi JMH597 AI-2 luminescence/OD600 ratio, 9 h; active compounds read low; strain lacks LuxN and CqsS sensors; 0 = neutral-control median; activity change, % at 7.5 µM; actives 0.4% (n = 300,000); AID 2094; in the data active means activity change below about -75%, passing the limit was not always enough;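 further: luminescence divided by OD600 gain over 9 h not by final OD600 alone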
# VLA-4 inh: inhibition in a human VLA-4 binding assay. VLA-4 expressing cells, ligand binding flow cytometry. P13612. actives 0.2% (n = 330,000). inhibition, % (about 7 µM as worked out from the volumes in the protocol); in the data active means inhibition above about 50%
# Target sequence (P13612 whole entry, looked up): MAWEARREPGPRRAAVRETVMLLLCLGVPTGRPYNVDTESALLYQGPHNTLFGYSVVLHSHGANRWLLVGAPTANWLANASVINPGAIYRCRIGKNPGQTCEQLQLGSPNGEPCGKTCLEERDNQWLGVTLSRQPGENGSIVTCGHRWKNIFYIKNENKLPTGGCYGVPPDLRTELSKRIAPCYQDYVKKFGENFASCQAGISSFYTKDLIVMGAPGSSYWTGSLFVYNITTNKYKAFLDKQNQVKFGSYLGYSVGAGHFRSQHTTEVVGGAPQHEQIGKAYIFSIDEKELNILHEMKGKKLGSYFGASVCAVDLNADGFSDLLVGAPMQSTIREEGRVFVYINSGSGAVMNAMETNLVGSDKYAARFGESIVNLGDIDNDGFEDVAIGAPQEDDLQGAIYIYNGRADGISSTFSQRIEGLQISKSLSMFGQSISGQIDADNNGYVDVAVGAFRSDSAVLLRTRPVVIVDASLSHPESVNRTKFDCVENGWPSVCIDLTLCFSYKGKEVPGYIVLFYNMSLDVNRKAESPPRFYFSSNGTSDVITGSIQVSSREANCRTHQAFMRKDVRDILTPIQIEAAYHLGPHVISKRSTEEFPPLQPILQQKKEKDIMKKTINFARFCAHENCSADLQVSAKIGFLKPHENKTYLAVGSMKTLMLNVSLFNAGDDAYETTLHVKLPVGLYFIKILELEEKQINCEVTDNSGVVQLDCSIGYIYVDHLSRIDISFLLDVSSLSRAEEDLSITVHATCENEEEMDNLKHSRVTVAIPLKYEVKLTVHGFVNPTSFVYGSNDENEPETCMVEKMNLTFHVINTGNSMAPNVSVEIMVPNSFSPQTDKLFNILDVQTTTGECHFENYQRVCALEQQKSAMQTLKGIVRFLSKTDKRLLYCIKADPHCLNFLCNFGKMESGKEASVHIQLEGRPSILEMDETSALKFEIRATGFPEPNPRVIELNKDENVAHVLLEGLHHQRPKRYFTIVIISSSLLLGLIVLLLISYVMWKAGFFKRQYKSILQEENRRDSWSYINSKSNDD
# CHT allo act: human CHT allosteric activation; Q9GZV3; CHT-expressing cells, membrane potential dye, choline EC20; active compounds read high; LV-AA mutant CHT in HEK293 cells; B-score at 10 µM; actives 0.49% (n = 310,000); AID 488977;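 active means initial fluorescence not abnormally high and integrated response B-score, plate-corrected, over 3 SD above library mean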
# CHT inh conf: confirmation of human choline transporter CHT inhibitors | CHT-expressing cells, choline membrane potential dye; LV-to-AA substituted CHT, HEK293 cells | shares compounds with CHT block | CHT activity remaining % of control (active compounds read low), % at 10 µM | actives 70% (n = 2,400) | AID 493221;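 active means choline transporter activity left, mean of duplicates at 10 µM, below buffer-only control mean minus 3 SD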;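 further: depolarization triggered by choline at its EC90 following an EC20 pre-addition; 0% = hemicholinium-3 full block and 100% = buffer-only control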
# HEK293 MPD ctr: CHT inhibitor counter-screen hit in parental HEK293 cells; actives 4% (n = 2,400); membrane potential ratio readout (active if shifted either direction beyond buffer ±3SD; no single direction) at 10 µM; shares compounds with CHT block; membrane potential dye, choline response; active = decrease or increase beyond buffer ±3SD;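 further: parental cells lack the transporter so any hit is non-specific; ratio is peak minus trough fluorescence over baseline after EC90 choline challenge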
# Starred values were filed as active, the others as inactive; i = inactive; · = no result given.
SMILES,Platelet DG rel,HIF activator,CHT block,AI-2 QS mod,VLA-4 inh,CHT allo act,CHT inh conf,HEK293 MPD ctr
Cc1cc(-c2ccccc2)n(-c2ccc(C(=O)N3CCN(c4ncccn4)CC3)cc2)n1,4,0,-6.4*,17,-27,i,71%*,i
COc1ccc(-c2cn(Cc3ccc(C(N)=O)cc3)c(CCN)n2)cc1,·,·,-8.1*,·,36,i,i,i
O=c1cc2oc3cc(O)c(O)cc3c(-c3ccccc3[N+](=O)[O-])c-2cc1O,10,-5,i,6,-9,i,·,·
CN(C)c1ccccc1C(=O)N1CCCC(C(=O)c2ccc3ccccc3c2)C1 (stereo not drawn),2,0,i,13,14,i,·,·
CCc1nnc(NS(=O)(=O)c2ccc(NC(=O)c3ccc(Br)cc3)cc2)s1,-7,-1,-6.7*,11,0,i,36%*,i
CC1CCCN(C(=S)Nc2ccc(S(=O)(=O)N3CCCCC3)cc2)C1 (stereo not drawn),·,·,-13*,25,9,i,i,i
Cc1cc(C(=O)Nc2sc3c(c2C#N)CCC3)no1,1,3,i,3,3,i,·,·
N/C(=N\OC(=O)c1cc(Br)ccc1Cl)c1ccccn1,-5,0,i,7,5,i,·,·
Cc1cc(C(=O)N/N=C/c2ccc3c(c2)OCO3)c(C)o1,12,3,-7.1*,2,6,i,i,i
CCC1CCCCN1S(=O)(=O)c1ccc(NC(=O)c2nc(S(C)(=O)=O)ncc2Cl)cc1 (stereo not drawn),19,·,-6.4*,16,46,i,12%*,i
COc1ccc(N=C2SCC(=O)N2c2ccc(OC)cc2)cc1,-4,0,i,13,5,i,·,·
O=C1C(C=Nc2ccc(F)cc2)=C(O)c2ccccc21,33,1,i,4,17,i,·,·
O=C(Nc1ccccc1)c1nnn(Cc2ccccc2)c1NC(=O)C(F)(F)F,3,3,-5*,19,18,i,32%*,i
O=C(O/N=C(/c1ccccc1)c1ccncc1)c1ccc(F)cc1,7,0,-9.7*,5,14,i,i,i
Cc1ccc(-n2c(C)cc(C3=NNC(=NC4CC4)SC3)c2C)cc1C,0,1,-6.3*,43,-13,i,i,i
O=c1oc2ccccc2c(N2CCCC2)c1CN1CCCC1,-4,·,i,31,13,i,·,·
O=C(CNCc1cccs1)Nc1ccc(N2CCCCCC2)cc1,4,1,i,-67,18,i,·,·
CNC(=O)C1CC(=O)N(CCc2ccc(C)cc2)C1 (stereo not drawn),-6,1,i,24,2,i,·,·
Cc1nn2c(NCCOCCO)c3c(nc2c1-c1ccccc1)CCCC3,9,0,-5.2*,17,14,i,31%*,i
CC1CCCC(C)N1CCCNC(=O)c1nn(C)c2c1CSc1ccccc1-2 (stereo not drawn),-1,-1,-11*,7,10,i,2.4%*,i
Cc1ccc(C(=O)Nc2ccc(Cc3ccncc3)cc2)cc1[N+](=O)[O-],15,0,-5.6*,10,-3,i,i,i
Cc1ccc(S(=O)(=O)N2CCC(C(=O)Nc3cccnc3)CC2)cc1,·,·,·,·,18,·,·,·
CC(=O)c1ccccc1NS(=O)(=O)c1cccc2nsnc12,2,-1,i,9,-1,i,·,·
Cc1ccc(-n2[nH]c(C)c(/C=N/Nc3ccc([N+](=O)[O-])cc3[N+](=O)[O-])c2=O)cc1C,-5,·,-8.4*,14,16,i,36%*,i
O=C(NCCO)C(=O)NCC1OCCCN1S(=O)(=O)c1ccc2c(c1)OCCO2 (stereo not drawn),-7,0,i,17,7,i,·,·
